Screens deposited in PubChem BioAssay by National Center for Advancing Translational Sciences (NCATS).
Compounds with a hit are over-represented: about 21% of the library has one in this group of screens.
Shiga inhibitor: Shiga toxin inhibition. Vero cells, Shiga toxin protein synthesis inhibition reporter. inhibition, % at 38.7 µM. 9.2% of 290,000 active. AID 2315; in the data active = inhibition mostly above about 28%, no sharp cut-off; inactive = mostly below about 43%; note: 0% is about no effect
CHX counter: affects cycloheximide protein synthesis inhibition readout, counter-screen; cell reporter, cycloheximide protein synthesis inhibition counterscreen; max response, %; 12% of 300,000 active; in the data active = max response mostly above about 13%, no sharp cut-off; inactive = mostly below about 14%; note: read at 38.3 µM for the half of the compounds with a filed dose; 0% is about no effect
SARS PLpro yeast: SARS-CoV PLP inhibition in yeast; S. cerevisiae expressing SARS-CoV PLpro, growth rescue; Potency, µM (top dose mostly 32.9 µM), for the others: top-dose activity, positive = growth rescue, hits mostly activators; 0.19% of 330,000 active; AID 485353; calls by dose curve; note: potency is the fitted concentration of half-maximal effect; 0% is about no effect; nearly all actives have a fitted effect of over 55% in size
NS1 function inh: blocks influenza NS1 protein function | 0.4% of 270,000 active | Potency, µM (series often up to 46.1 µM), inactives show at the top dose activity, positive = more growth | AID 2326; calls by dose curve; note: potency is the fitted concentration of half-maximal effect; actives are rising curves; nearly all actives have a fitted effect of over 50% in size
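Growth recovery, yeast-based: influenza A NS1 expressed in S. cerevisiae causes slow growth, and suppressors are detected by OD600. The parent strain without NS1 is used as positive control.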
Pf growth 96h: P. falciparum growth inhibition at 96 hours; P. falciparum luciferase reporter growth, 96 h; Potency, µM (series often up to 28.7 µM), without a hit: at the highest dose activity change, negative = inhibition, usual class: inhibitors; 6.9% of 320,000 active; AID 504834; note: potency is the fitted concentration of half-maximal effect; % is set by controls: 0 for no effect and ±100 for the full control effect
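Plates of compound plus infected erythrocytes (2% hematocrit, 0.05% parasitemia final) incubate 96 hours, 37 C, 5% CO2. Detection reagent added; reduced luminescence from the parasites' luciferase reporter flags inhibition.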
Pf growth 48h: P. falciparum growth inhibition at 48 hours (one generation); 5.9% of 310,000 active; P. falciparum luciferase growth in erythrocytes, 48 h; Potency, µM (series often up to 28.7 µM), for the others: top-dose activity change, negative = inhibition, hits mostly inhibitors; AID 504832; note: potency is the fitted concentration of half-maximal effect; % is set by controls: 0 for no effect and ±100 for the full control effect
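Cell-based growth assay: transgenic P. falciparum expressing firefly luciferase, cultured in red cells within RPMI 1640 containing 0.5% w/v Albumax, 24 mM bicarbonate and gentamycin. A drop in luciferase activity indicates inhibition.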
Numbers without * were called inactive; i = inactive; ? = inconclusive; . = not tested or not shown; ! = not confirmed by another sample; [ ] = dose if it differs, or a comment. Unless noted, calls come from the whole dose curve; as a rule, active = well fitted inhibition curve with a large enough effect; inconclusive = small, poorly fitted or top-dose-only effect, or another doubt; inactive = no such curve, though single readings can be large or run the other way.

SMILES | Shiga inhibitor | CHX counter | SARS PLpro yeast | NS1 function inh | Pf growth 96h | Pf growth 48h
COc1ccc(-c2nnc(-c3ccc(C)cc3)o2)cc1 | 82* | 19* | -1% | -9% | -3% | 104%
COC(=O)C1C(=O)C2=C(CC1C)NC(=O)CC2c1ccccc1 (configuration not stated) | -4 | -2 | -8% | 8% | -21% | ?
O=C(CSCc1ccccc1Cl)NCCSc1ccccn1 | 69 | 21* | -4% | . | 21% | 20%
Cn1c2cc(Br)sc2c2cnn(Cc3c(F)cccc3F)c(=O)c21 | . | . | -6% | . | 1% | 25%
CC(=O)Nc1ccc(NC(=O)c2nc(-c3ccccc3)oc2C)cc1 | 26 | 4 | -1% | . | 46% | 22%
O=C(COC(=O)/C=C/c1ccccc1)NCCc1ccc(F)cc1 | . | . | 0% | . | . | .
COc1ccc(/C=C/C(=O)N2CCN(C)CC2)cc1OC | 11 | 1 | 3% | 28% | -3% | 30%
O=C(Nc1nc2ccc(SC(F)F)cc2s1)c1ccc(NS(=O)(=O)c2ccc(F)c(F)c2)cc1 | 79* | 41* | 3% | ? | ? | 13%
COc1ccc(-c2n[nH]c(C)c2-c2cscn2)c(O)c1 | -3 | -4 | 1% | -1% | 0% | 16%
CC(=O)OC1CN2CCC1CC2 (configuration not stated) | . | . | . | . | 4.8µM* | -5%
O=C(CCCc1ccccc1)Nc1ccc(Br)cc1F | . | 55* | -2% | -9% | 7% | 46%
O=[N+]([O-])c1ccccc1CNCCc1c[nH]c2ccccc12 | -2 | -1 | -5% | -3% | -29% | 2.9µM*
O=C(CSc1nc2ccccc2[nH]1)c1ccco1 | 106* | 28* | 0% | -12% | 39% | 82%
O=C(Nc1cc([N+](=O)[O-])ccc1O)c1ccc2c(c1)C(=O)N(Cc1ccco1)C2=O | 19 | 3 | 0% | 3% | 60% | 106%
CNC(=S)NNC(=O)c1cccc(N(C)C)c1 | -2 | -1 | 0% | 1% | 19% | -3%
S=C(NC1CCCCC1)N(CCc1ccccc1)CCc1ccccc1 | -38 | 7 | 9% | -14% | ? | ?
O=C(Cn1cccc1)Nc1ccc(F)cc1F | -1 | -3 | 16% | 0% | ? | 7%
O=C(/C=C(/c1ccc(Cl)cc1)n1cncn1)c1ccccc1 | 14 | 8 | -24% | -19% | ? | ?
COc1ccnc(Oc2ccccc2)c1C(=O)N/C=N/OCc1ccccc1F | -5 | -2 | -1% | -3% | -13% | 27%
C=CCn1c(SCC(=O)NC2CC2)nc2sc(CC)cc2c1=O | -27 | 1 | 2% | -4% | ? | 0%
CC(=O)Nc1ccc(NC(=O)C2CCN(C(=O)NC3CCCCC3)CC2)cc1 | 11 | -5 | 1% | 1% | 5.2µM* | -3%
CC(C)NC(=S)N(CCc1ccncc1)C(C)C | -3 | 0 | -11% | . | 1.3µM* | -4%
Cc1cc(C)n(CC(=O)N2CCCC(C(=O)c3cccc(OC(C)C)c3)C2)n1 (configuration not stated) | -12 | -2 | 1% | -7% | 36% | ?
Cc1cccc(NC(=O)c2cccc(OC(=S)N3CCOCC3)c2)c1C | 16 | 14 | -3% | 5% | 1.9µM* | 3%
O=C(NC(=S)Nc1ccccc1)c1csnn1 | 27 | 22* | -8% | 6% | ? | -3%
SMILES | Shiga inhibitor | CHX counter | SARS PLpro yeast | NS1 function inh | Pf growth 96h | Pf growth 48h
O=C(COc1cc(Cl)c(Cl)cc1Cl)NC(=O)Nc1ccc2c(c1)OCCO2 | 145* | 76* | 15% | 10% | 135% | 90%
O=C(/C=C/c1ccc(F)cc1)NC(=S)Nc1ccccc1 | 34* | 13 | 0% | 3% | 14% | 22%
O=[N+]([O-])c1cccc(/C=C2\CCC(/C=N/Nc3ccc4ccccc4n3)=C2N2CCOCC2)c1 | -3 | 17* | -1% | 16% | 0.41µM* | ?
CC(/C=C/c1cccc([N+](=O)[O-])c1)=N\NC(=O)c1ccncc1 | 14 | -1 | -23% | -5% | ? | ?
Cc1c(C(=O)c2ccccc2)c2ccccn2c1CCc1ccccn1 | 11 | 9 | -7% | 17% | -21% | -3%
COc1ccc(C2=NNC(c3cccnc3)=Nc3ccccc32)cc1 | -9 | -4 | 1% | 8% | 6.6µM* | -15%
C=CCN1C(=O)C(CC(C)C)NC1=S (configuration not stated) | -6 | -1 | . | . | 0.54µM*! | -18%
Cc1ccc(O)c(NC(=O)C2CCCN2C(=O)OCc2ccccc2)c1 (configuration not stated) | -5 | 3 | 0% | 1% | ? | ?
Fc1ccc(-c2noc(C3CCN(Cc4cccnc4)CC3)n2)cc1 | 28* | 19* | 7% | -2% | -3% | ?
Cc1ccc2nc(-c3ccc(NC(=O)COC(=O)c4ccc([N+](=O)[O-])o4)cc3)sc2c1 | 91* | 53* | 1% | -8% | 223% | 225%
CCCCCC[N+](C)(C)CCSSCC[N+](C)(C)CCCCCC | 77 | 3 | -1% | -5% | -1% | -1%
c1ccc(-c2cc(-c3ccccc3)[n+](-c3ccccc3)c(-c3ccccc3)c2)cc1 | 7 | -2 | 1% | -5% | 0.37µM* | 0.29µM*
CCOC(=O)c1nnsc1Nc1ccc(C)c(C)c1 | 59* | 43* | -1% | . | 0% | 4%
O=C(Nc1ccccc1Oc1ccccc1)c1ccccc1F | -2 | -3 | -24% | -26% | -3% | ?
O=C(C1CCCN(CCCc2ccccc2)C1)N1CCCCC1 (configuration not stated) | -9 | 2 | 4% | -6% | 36% | 19%
Oc1cc[c]([Hg][Cl])cc1 | . | . | . | . | 1.5µM* | 1.9µM*
Cc1nccnc1Sc1ccccc1 | 3 | -2 | 2% | 3% | 61% | -6%
Cn1ncc2c(Nc3ccc(-c4ccccc4)cc3)ncnc21 | 76* | 41* | -13% | -103% | ? | 2%
Cc1cc(C(F)(F)F)c(C#N)c(SCC(=O)NC(C)(C)C)n1 | -8 | -2 | 6% | 9% | ? | -14%
CCC(=O)NC(c1ccc(N(C)C)cc1)c1c(O)ccc2ccccc12 (configuration not stated) | 18 | -1 | 0% | 1% | ? | ?
COc1ccccc1N(C)S(=O)(=O)c1ccc(Cl)c(C(=O)NNC(=O)c2ccccc2O)c1 | -12 | -4 | 2% | -3% | 5% | 34%
CCCC[N+]12CCC(CC1)C(C(=O)c1cccs1)C2 (configuration not stated) | -3 | -5 | 1% | 9% | 2.6µM* | 10µM*
COc1ccc(CNC(=O)CN(C(=O)CCC(=O)Nc2ccccn2)c2ccc(C)cc2)cc1 | -6 | -3 | 4% | 7% | 5% | -10%
Cc1cc2c(cc1C)N(C(=O)CSC1=NCCS1)C(C)(C)c1ssc(=S)c1-2 | -10 | 1 | -7% | ? | 2.6µM* | 6.6µM*
CN(CC(=O)N1CCc2ccccc21)S(=O)(=O)c1cccs1 | 99* | 61* | -4% | -9% | 1% | .
Cc1nc(SCc2ccccc2F)c2oc3ccccc3c2n1 | 7 | 9 | 1% | -1% | 8.3µM* | ?
